From PubChem BioAssay (EPA / NIEHS)
The source made the active and inactive calls. How the source made its calls: active means hit-call score of the fitted dose curve at least 0.9, where 1 is the maximum; inactive means score below 0.9.

Assays:
[1] = read-out: Tumor necrosis factor receptor superfamily member 6 (Homo sapiens) (UniProt P25445); test: LTEA_HepaRG_FAS: Life Technologies and Expression Analysis (LTEA) Assay for Fas cell surface death receptor (FAS) using HepaRG (AID 2283447); conditions: mRNA level, 48 h; actives raise or lower the signal
Outline: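 Differentiated human HepaRG cells, pre-cultured 48 h, were exposed in duplicate for 48 h to 8-point half-log concentrations (top 100 uM, 0.5% DMSO) in serum-free induction medium; FAS mRNA measured by qRT-PCR, normalized to ACTB/GAPDH/POLR2A, bidirectional fit versus DMSO.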

[2] = read-out: Fatty acid synthase (Homo sapiens) (UniProt P49327); test: LTEA_HepaRG_FASN: Life Technologies and Expression Analysis (LTEA) Assay for Fatty Acid Synthase (FASN) using HepaRG (AID 2283448); conditions: mRNA level, 48 h; actives raise or lower the signal
Outline: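 HepaRG, 48 h exposure, 8-pt half-log series top 100 uM, 0.5% DMSO vehicle, duplicates. Readout: FASN transcript by Fluidigm qRT-PCR; housekeeping-normalized; bidirectional curve fit vs DMSO baseline.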

[3] = read-out: Cyclin D2 (CCND2), CCND2 (gene 894); test: LTEA_HepaRG_CCND2: Life Technologies and Expression Analysis (LTEA) Assay for Cyclin D2 (CCND2) using HepaRG (AID 2283449); conditions: mRNA level, 48 h; actives raise or lower the signal;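 further: CCND2 transcript measured by TaqMan qRT-PCR and normalised to three housekeeping genes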
Outline: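 In this HepaRG study, an eight-point concentration series (max 100 uM, 0.5% DMSO) is applied for 48 h. CCND2 mRNA change is derived by qRT-PCR normalised to ACTB, GAPDH and POLR2A.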

[4] = read-out: Cyclin Dependent Kinase Inhibitor 1A (CDKN1A), CDKN1A (gene 1026); test: LTEA_HepaRG_CDKN1A: Life Technologies and Expression Analysis (LTEA) Assay for Cyclin Dependent Kinase Inhibitor 1A (CDKN1A) using HepaRG (AID 2283450); conditions: mRNA level, 48 h; actives raise or lower the signal
Outline: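 HepaRG, 48 h dosing, 8-pt half-log series from 100 uM top, 0.5% DMSO vehicle, duplicates. Readout: TaqMan qRT-PCR of CDKN1A transcript, housekeeping-normalized (ACTB, GAPDH, POLR2A). Up/down curve fit relative to DMSO.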

[5] = read-out: Cyclin D1 (CCND1), CCND1 (gene 595); test: LTEA_HepaRG_CCND1: Life Technologies and Expression Analysis (LTEA) Assay for Cyclin D1 (CCND1) using HepaRG (AID 2283451); conditions: mRNA level, 48 h; actives raise or lower the signal;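 on AC50: TaqMan qRT-PCR transcript level normalised to ACTB GAPDH and POLR2A housekeeping genes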
Outline: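 qRT-PCR (Fluidigm 96.96 array) read-out of transcript level, housekeeping-normalized (ACTB/GAPDH/POLR2A). HepaRG cells, 48 h chemical exposure, 8-point half-log series from 100 uM, 0.5% DMSO vehicle; gain or loss relative to DMSO baseline.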

[6] = read-out: catalase (CAT), CAT (gene 847); test: LTEA_HepaRG_CAT: Life Technologies and Expression Analysis (LTEA) Assay for catalase (CAT) using HepaRG (AID 2283452); conditions: mRNA level, 48 h; actives raise or lower the signal
Outline: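 Differentiated HepaRG cells in serum-free induction medium were dosed 48 h in duplicate, eight half-log concentrations from 100 uM in 0.5% DMSO. Transcript measured by TaqMan qRT-PCR, normalised to ACTB/GAPDH/POLR2A, fitted bidirectionally against DMSO.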

[7] = read-out: flavin-containing dimethylaniline monooxygenases 3 (FMO3), FMO3 (gene 2328); test: LTEA_HepaRG_FMO3: Life Technologies and Expression Analysis (LTEA) Assay for flavin-containing dimethylaniline monooxygenases 3 (FMO3) using HepaRG (AID 2283453); conditions: mRNA level, 48 h; actives raise or lower the signal;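 on AC50: FMO3 transcript by TaqMan qRT-PCR normalized to ACTB GAPDH and POLR2A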
Outline: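 Eight-point concentration-response in serum-free HepaRG cultures (top 100 uM, 0.5% DMSO, 48 h). Read-out: FMO3 mRNA level normalized to three endogenous control genes, fitted bidirectionally versus vehicle.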

[8] = CEETOX_H295R_ESTRONE: CeeTox H295R High-throughput Steroidogenesis Assay for Estrone (AID 2283441); conditions: actives raise or lower the signal;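 further: estrone secreted into medium measured by LC-MS/MS after dansyl derivatization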;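 on AC50: human adrenal H295R cells prestimulated with forskolin for two days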
Outline: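 Forskolin-stimulated H295R cells are treated 48 h with chemical, and estrone in the medium is measured by LC-MS/MS. Activity is fitted in both directions relative to DMSO controls, with chemicals diluted until MTT viability reaches at least 70%.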

[9] = CEETOX_H295R_PROG: CeeTox H295R High-throughput Steroidogenesis Assay for Progesterone (PROG) (AID 2283442); conditions: actives raise or lower the signal;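 on AC50: human H295R adrenal cells primed with 10 µM forskolin before dosing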
Outline: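 Progesterone read-out: HPLC-MS/MS on MTBE extracts of conditioned medium after 48 h chemical exposure of forskolin-primed (10 uM, 48 h) H295R cells. Gain or loss of signal was fitted relative to DMSO baseline.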

[10] = CEETOX_H295R_ESTRADIOL: CeeTox H295R High-throughput Steroidogenesis Assay for Estradiol (AID 2283440); conditions: actives raise or lower the signal;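 further: estradiol secreted into medium quantified by LC-MS/MS after dansyl derivatisation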
Outline: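 H295R, 48 h forskolin (10 uM) prestim → 48 h compound, 0.1% DMSO final. Estradiol in medium: MTBE extraction, dansyl chloride derivatization, LC-MS/MS. Fit bidirectional vs DMSO baseline; MTT viability in same wells.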

Measured: AC50

Chain of Fatty acid synthase (Homo sapiens) (P49327 whole entry, looked up): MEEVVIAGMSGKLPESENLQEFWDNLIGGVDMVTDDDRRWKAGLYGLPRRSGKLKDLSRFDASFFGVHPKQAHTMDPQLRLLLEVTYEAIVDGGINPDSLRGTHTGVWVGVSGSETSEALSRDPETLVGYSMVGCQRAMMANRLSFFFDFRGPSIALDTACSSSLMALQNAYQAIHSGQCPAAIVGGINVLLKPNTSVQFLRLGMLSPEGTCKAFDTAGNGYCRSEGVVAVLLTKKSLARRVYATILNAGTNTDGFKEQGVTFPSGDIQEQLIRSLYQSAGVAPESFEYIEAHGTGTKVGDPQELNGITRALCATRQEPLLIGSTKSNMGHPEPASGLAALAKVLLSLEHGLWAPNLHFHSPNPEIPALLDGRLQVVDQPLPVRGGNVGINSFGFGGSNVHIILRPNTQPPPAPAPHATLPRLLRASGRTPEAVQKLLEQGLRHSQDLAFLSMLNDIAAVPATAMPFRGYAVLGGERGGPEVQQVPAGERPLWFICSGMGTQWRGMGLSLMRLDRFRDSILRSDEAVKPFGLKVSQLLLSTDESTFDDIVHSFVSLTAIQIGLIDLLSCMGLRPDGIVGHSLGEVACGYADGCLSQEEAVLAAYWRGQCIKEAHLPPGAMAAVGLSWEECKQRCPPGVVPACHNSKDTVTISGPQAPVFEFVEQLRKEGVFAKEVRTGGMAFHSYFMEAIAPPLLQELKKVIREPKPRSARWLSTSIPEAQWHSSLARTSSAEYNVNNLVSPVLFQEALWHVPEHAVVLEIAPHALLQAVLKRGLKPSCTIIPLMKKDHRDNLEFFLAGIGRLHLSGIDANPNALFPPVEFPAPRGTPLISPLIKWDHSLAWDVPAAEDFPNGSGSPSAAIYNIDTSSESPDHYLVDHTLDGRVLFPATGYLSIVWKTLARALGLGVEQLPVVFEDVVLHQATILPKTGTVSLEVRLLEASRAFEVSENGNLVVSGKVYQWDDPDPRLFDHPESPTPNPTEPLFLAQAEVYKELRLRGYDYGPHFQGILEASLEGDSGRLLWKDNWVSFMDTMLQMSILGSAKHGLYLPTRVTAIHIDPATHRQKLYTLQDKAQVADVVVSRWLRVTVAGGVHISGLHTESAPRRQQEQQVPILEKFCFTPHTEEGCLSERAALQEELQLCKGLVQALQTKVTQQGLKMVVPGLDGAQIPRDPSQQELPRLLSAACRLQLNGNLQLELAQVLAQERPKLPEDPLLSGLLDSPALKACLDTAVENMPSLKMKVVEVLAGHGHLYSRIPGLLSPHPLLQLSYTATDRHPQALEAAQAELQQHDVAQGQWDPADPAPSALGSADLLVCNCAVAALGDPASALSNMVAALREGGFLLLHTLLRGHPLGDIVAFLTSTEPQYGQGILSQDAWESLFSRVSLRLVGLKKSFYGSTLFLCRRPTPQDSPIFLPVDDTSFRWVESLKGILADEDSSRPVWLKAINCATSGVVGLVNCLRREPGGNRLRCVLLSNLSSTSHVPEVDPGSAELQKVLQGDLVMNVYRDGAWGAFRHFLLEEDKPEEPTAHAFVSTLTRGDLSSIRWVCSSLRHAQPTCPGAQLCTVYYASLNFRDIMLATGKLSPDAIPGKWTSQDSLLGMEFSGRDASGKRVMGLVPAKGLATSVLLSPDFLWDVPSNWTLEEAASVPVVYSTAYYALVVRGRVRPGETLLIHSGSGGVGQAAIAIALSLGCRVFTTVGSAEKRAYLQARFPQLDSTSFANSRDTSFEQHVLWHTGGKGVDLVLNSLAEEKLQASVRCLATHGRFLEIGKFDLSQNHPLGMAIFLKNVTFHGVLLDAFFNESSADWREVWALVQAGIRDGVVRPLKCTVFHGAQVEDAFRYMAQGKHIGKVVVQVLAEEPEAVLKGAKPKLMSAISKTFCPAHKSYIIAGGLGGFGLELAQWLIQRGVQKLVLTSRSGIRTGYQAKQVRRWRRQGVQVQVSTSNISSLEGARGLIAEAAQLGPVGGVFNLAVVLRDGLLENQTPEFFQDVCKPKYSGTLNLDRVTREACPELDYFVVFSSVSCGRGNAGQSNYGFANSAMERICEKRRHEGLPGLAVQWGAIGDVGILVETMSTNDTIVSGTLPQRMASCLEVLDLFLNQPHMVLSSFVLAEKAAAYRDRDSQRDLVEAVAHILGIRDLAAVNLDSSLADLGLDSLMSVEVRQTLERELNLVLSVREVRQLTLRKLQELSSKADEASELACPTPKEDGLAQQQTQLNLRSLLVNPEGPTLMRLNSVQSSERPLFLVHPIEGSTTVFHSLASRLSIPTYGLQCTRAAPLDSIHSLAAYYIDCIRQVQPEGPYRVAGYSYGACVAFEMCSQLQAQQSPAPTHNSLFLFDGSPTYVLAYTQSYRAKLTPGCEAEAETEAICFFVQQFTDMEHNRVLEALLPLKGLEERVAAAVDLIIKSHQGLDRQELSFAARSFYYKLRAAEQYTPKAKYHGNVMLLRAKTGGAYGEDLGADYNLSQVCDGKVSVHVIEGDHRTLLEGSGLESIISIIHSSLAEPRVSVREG

O=S(=O)(O)c1ccc(N=Nc2c(O)ccc3cc(S(=O)(=O)O)ccc23)cc1
not listed: [8] | [9] | [10]
inactive: all other assays above

Cc1ncc([C@@H](CCCCCCc2ccc3c(n2)NCCC3)CC(=O)O)cn1
active: [9] 12.5 µM
not listed: [10]
inactive: all other assays above

CC(C)C(=O)Nc1ccc([N+](=O)[O-])c(C(F)(F)F)c1
inactive: [3]
active: [1] 67 µM | [2] 37 µM | [4] 50 µM | [5] 12.4 µM | [6] 62.1 µM | [7] 50 µM

O=C(NO)C1(NS(=O)(=O)c2ccc(Oc3ccc(F)cc3)cc2)CCOCC1
inactive: [1] | [3] | [5]
active: [2] 50 µM | [4] 85.1 µM | [6] 85.5 µM | [7] 76.5 µM

CCCCCCCCCCCCCCO
inactive: all assays above

c1ccc2ncccc2c1
not listed: [8] | [9] | [10]
inactive: all other assays above

Nc1ccn([C@@H]2O[C@H](CO)[C@@H](O)[C@@H]2O)c(=O)n1
not listed: [8] | [10]
inactive: all other assays above

CNC(C)=O
not listed: [8] | [9] | [10]
inactive: all other assays above

CCCCCCCCN(C)C
not listed: [8] | [10]
inactive: all other assays above

O=C(O)c1ccc2c(c1)nc(C(=O)NC1CCN(C3CC3)CC1)n2Cc1cc(-c2ccc(Cl)s2)on1
not listed: [8] | [9] | [10]
inactive: all other assays above

COc1cc2c(c(OC)c1OC)-c1ccc(OC)c(=O)cc1[C@@H](NC(C)=O)CC2
active: [1] 0.0799 µM | [2] 0.0575 µM | [5] 0.0178 µM | [6] 0.0772 µM | [7] 0.0477 µM
inactive: [10] | [8] | [9] | [3] | [4]

CC(C)c1nnc2ccc(-c3ocnc3-c3cc(F)ccc3F)cn12
active: [2] 50 µM | [6] 50 µM | [7] 63.6 µM
not listed: [3]
inactive: all other assays above

Cc1nc(-c2ccccn2)ncc1C(=O)Nn1cc(C)c2cc(F)ccc21
inactive: [1] | [2] | [4] | [5]
active: [3] 1.49 µM | [6] 50 µM | [7] 85.2 µM

CC(C)CC(C)O (stereo unspecified)
not listed: [8] | [9] | [10]
inactive: all other assays above

C=CCc1cc(S(=O)(=O)c2ccc(O)c(CC=C)c2)ccc1O
active: [9] 0.351 µM | [2] 81.4 µM | [5] 88.2 µM | [6] 71.6 µM | [7] 76.9 µM
inactive: [10] | [8] | [1] | [4]

c1ccc2c(c1)-c1cccc3c1c-2cc1ccccc13
active: [2] 13.7 µM | [5] 5.32 µM | [6] 15.1 µM | [7] 18.4 µM
not listed: [9]
inactive: all other assays above

O=C(O)c1cccc(C[C@@H]2COc3ccc(OCc4nc5cc(F)ccc5s4)cc3[C@@H]2O)c1
inactive: [1] | [3] | [4] | [5] | [7]
active: [2] 85.5 µM | [6] 50 µM

CCn1nc(C)c2c1C(=O)NCC(c1ccc(O)cc1)=N2
active: [10] 0.18 µM | [8] 0.185 µM | [9] 1.91 µM | [2] 17.1 µM
inactive: all other assays above

O=c1[nH]cnc2c1ncn2[C@H]1CC[C@@H](CO)O1
not listed: [8] | [9] | [10]
inactive: all other assays above

O=C(O)[C@H](O)[C@@H](O)C(=O)O
not listed: [8] | [9] | [10]
inactive: all other assays above

OCc1c[nH]c2ccccc12
inactive: [10] | [8] | [9]

CCCC(CCC)C(=O)O
not listed: [8] | [9] | [10]
inactive: all other assays above

OCCNCCO
active: [2] 9.92 µM | [6] 50 µM
inactive: [1] | [3] | [4] | [5] | [7]

CCCCCCCC/C=C\CCCCCCCC(=O)OC[C@@H](O)[C@H]1OC[C@H](O)[C@H]1O
not listed: [8] | [9] | [10]
inactive: all other assays above

O=S1(=O)CCCO1
not listed: [8] | [9] | [10]
inactive: all other assays above

CC[C@H](C)C(=O)O[C@H]1C[C@H](O)C=C2C=C[C@H](C)[C@H](CC[C@@H](O)C[C@@H](O)CC(=O)O)[C@H]21
active: [9] 0.949 µM | [2] 3.08 µM
inactive: all other assays above

C[C@]12C=CC(=O)C=C1CC[C@H]1[C@@H]3C[C@@H](O)[C@](O)(C(=O)CO)[C@@]3(C)C[C@H](O)[C@@]12F
not listed: [8] | [10]
inactive: all other assays above

C[C@@H](Oc1ccc(CNC(=O)c2cccnc2Oc2ccc3c(c2)OCO3)c(F)c1)C(=O)O
active: [8] 0.128 µM
inactive: all other assays above

CCOc1ccc2[nH]cc(C(=O)NCc3ccccc3)c(=O)c2n1
active: [7] 79.6 µM
inactive: all other assays above

Cn1c(=O)c2[nH]cnc2n(C)c1=O
not listed: [8] | [9] | [10]
inactive: all other assays above

CCCCC(CC)C(=O)OCCOCCOCCOC(=O)C(CC)CCCC (stereo unspecified)
not listed: [3]
inactive: all other assays above

CC(=O)c1ccccc1
not listed: [8] | [9] | [10]
inactive: all other assays above

CCCCCCCC1CCC(=O)O1 (stereo unspecified)
inactive: all assays above
